This is a sample that favours compounds with a hit; in the whole collection about 4.3% have one here.
rCAG RNA binder: binds r(CAG) RNA repeats | inhibition, % at 3 µM | AID 651821 | r(CAG) RNA repeat, TO-PRO-1 dye displacement fluorescence | hit rate 1.3% among 370,000;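 active = inhibition above the plate cutoff, the mean of all test compounds on that plate plus 3 SD, cut at about 35% in these data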;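 also: higher means more dye released from RNA so lower well fluorescence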
NR3A LBD binder: modulators (binders) of human NR3A ligand-binding domain | NR3A LBD differential scanning fluorimetry, Tm shift; 0% = protein alone, 100% = glycine-bound protein | hit rate 2.5% among 340,000 | Tm shift relative to glycine control, % at 25 µM;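 active = melting temperature shift of at least 10% of the positive control shift, at one fixed dose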
FAS TE block: blocks the thioesterase domain of human fatty acid synthase | P49327 | recombinant FAS-TE, OMFH fluorogenic substrate, fluorescence endpoint | inhibition, % at 15 µM | hit rate 0.67% among 360,000;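 active = compounds whose normalised, plate-corrected inhibition of enzyme fluorescence in the single-dose primary screen is 50% or more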
Target sequence (P49327 whole entry, looked up, the tested form may be a part): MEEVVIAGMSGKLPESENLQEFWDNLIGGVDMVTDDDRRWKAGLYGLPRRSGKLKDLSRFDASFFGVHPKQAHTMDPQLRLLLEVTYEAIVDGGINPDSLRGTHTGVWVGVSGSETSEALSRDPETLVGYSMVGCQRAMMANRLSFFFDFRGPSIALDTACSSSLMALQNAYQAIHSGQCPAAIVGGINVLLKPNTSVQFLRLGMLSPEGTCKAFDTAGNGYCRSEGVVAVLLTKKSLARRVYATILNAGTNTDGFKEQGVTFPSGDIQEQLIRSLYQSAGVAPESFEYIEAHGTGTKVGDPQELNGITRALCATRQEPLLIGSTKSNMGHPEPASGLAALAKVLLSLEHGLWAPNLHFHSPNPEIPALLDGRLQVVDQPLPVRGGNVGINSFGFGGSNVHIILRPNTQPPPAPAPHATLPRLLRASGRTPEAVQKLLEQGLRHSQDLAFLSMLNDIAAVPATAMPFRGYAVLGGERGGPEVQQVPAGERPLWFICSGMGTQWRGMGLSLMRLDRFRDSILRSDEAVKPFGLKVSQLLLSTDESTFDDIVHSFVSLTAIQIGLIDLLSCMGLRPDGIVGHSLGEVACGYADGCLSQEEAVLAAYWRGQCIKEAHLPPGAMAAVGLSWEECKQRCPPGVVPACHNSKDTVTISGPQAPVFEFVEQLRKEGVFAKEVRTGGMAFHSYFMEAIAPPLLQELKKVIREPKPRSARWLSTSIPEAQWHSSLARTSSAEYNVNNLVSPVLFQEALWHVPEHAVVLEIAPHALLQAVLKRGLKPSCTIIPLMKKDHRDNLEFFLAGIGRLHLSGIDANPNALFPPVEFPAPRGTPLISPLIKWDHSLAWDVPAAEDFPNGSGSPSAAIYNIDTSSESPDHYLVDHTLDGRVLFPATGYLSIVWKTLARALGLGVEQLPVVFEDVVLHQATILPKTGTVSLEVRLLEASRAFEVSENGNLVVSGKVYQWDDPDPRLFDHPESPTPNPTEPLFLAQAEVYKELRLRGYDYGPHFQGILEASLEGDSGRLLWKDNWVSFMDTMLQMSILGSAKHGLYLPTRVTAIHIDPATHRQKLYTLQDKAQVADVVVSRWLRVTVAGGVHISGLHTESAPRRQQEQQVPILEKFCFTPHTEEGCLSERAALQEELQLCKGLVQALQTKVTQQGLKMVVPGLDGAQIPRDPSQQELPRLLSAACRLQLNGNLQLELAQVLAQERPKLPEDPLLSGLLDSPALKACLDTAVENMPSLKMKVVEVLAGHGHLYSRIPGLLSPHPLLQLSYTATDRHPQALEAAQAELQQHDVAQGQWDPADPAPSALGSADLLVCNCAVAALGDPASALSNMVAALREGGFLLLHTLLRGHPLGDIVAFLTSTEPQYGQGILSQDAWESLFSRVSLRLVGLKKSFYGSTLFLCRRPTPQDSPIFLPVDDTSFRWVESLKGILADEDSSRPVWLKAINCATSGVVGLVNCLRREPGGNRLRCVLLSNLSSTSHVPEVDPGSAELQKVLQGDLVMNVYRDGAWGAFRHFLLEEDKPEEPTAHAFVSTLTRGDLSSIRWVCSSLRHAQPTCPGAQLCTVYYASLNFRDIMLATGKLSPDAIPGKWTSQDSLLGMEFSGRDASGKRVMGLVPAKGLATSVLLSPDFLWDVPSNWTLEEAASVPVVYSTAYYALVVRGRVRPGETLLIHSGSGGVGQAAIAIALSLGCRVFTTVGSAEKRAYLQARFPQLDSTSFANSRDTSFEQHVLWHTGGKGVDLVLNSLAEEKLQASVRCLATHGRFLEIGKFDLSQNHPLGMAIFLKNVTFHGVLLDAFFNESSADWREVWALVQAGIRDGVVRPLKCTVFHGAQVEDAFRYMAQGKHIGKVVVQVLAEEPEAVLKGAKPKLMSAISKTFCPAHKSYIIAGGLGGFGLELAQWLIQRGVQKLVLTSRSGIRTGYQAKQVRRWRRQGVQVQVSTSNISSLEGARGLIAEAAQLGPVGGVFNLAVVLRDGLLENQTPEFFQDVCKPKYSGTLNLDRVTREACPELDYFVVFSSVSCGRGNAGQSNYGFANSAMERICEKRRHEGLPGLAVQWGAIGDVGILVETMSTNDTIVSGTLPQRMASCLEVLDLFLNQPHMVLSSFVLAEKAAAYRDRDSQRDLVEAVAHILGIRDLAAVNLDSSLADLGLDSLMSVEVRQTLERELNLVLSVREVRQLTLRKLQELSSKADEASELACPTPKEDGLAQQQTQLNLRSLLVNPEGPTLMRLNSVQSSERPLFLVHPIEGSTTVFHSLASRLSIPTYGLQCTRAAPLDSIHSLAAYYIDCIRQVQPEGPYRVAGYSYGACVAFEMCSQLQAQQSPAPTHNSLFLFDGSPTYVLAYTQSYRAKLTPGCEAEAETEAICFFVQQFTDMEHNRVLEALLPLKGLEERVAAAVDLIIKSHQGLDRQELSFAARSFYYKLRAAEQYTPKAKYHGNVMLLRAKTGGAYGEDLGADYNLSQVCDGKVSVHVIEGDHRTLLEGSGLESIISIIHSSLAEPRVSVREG
NadD block: inhibitors of Staphylococcus aureus NadD | hit rate 0.78% among 360,000 | inhibition, % at 20 µM | purified NadD enzyme, colorimetric absorbance read-out | AID 602399; in the data active = inhibition above about 26%
FAS-TE conf: confirmation of human fatty acid synthase thioesterase inhibitors; shares compounds with FAS TE block; recombinant FAS-TE, OMFH fluorogenic substrate, fluorescence; inhibition, % at 15 µM; hit rate 45% among 2,300; AID 624325;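 active = compounds inhibiting the enzyme by at least 50% at 15 µM in any one of the replicates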
Of the large screens only hits and unclear results are named; the others gave an inactive call (follow-up assays come after a bar, where shown).

Cc1ccc(N2C(=O)[C@@H]3[C@H](C2=O)[C@H]2C=C(C(=O)c4ccccc4)C=CN2[C@@H]3C(=O)c2ccc(Cl)cc2)cc1	none
CCOc1ccccc1NC(=O)c1nc(S(=O)(=O)Cc2ccccc2)ncc1Cl	FAS TE block 60.0 | FAS-TE conf 58.9
Cc1cc(C)c(C#N)c(SCC(O)COc2ccc(Br)cc2)n1 (stereo unspecified)	FAS TE block 63 | FAS-TE conf inactive
C#CCNC(=O)C[C@H]1C[C@@]2(C(=O)OC)C(=C[C@H](COCc3ccccc3)O[C@@H]2C)N(Cc2ccco2)C1=O	none (no result: NR3A LBD binder, FAS TE block, NadD block)
CN(C)c1cccc(/C=C2\CC3(OC(=O)c4ccc(Cl)cc4)CCCN2C3)c1 (stereo unspecified)	none (no result: NR3A LBD binder, FAS TE block, NadD block)
Cc1ccc(-n2c(SCc3c(Cl)cccc3Cl)nnc2-c2ccco2)cc1	none (no result: NR3A LBD binder, FAS TE block, NadD block)
COc1ccc(OC)c(S(=O)(=O)N2CCC(c3cn4ccccc4n3)CC2)c1	none (no result: NR3A LBD binder, FAS TE block, NadD block)
COc1ccc([C@@H]2[C@@H]3C(=O)N(C(C)(C)C)C(=O)[C@@H]3[C@]3(Cc4ccc(Cl)cc4)C(=O)N(c4ccc(OC)cc4)C(=O)N23)cc1	FAS TE block 92 | FAS-TE conf inactive
COC(=O)C1CN(C2CCCC2)CCS(=O)(=O)N1Cc1ccc(C(F)(F)F)cc1 (stereo unspecified)	none (no result: NR3A LBD binder, FAS TE block, NadD block)
COC(=O)c1sc2ccccc2c1NC(=O)c1ccc(S(=O)(=O)N2CCCC(C)C2)cc1 (stereo unspecified)	FAS TE block 51.8 | FAS-TE conf inactive
O=C1OCCN1C(=O)[C@H]1[C@H](c2ccc(Cl)cc2)C(c2ccc(F)cc2)=NN1c1ccccc1	FAS TE block 74.1 | FAS-TE conf inactive
C[C@H](CO)N1C[C@H](C)[C@H](CN(C)C(=O)NC2CCCCC2)OCc2cnnn2CCCC1=O	none (no result: NR3A LBD binder, FAS TE block, NadD block)
C[C@@H]1CCN(C2CC2)S(=O)(=O)c2ccc(N3CC[C@H](N(C)C)C3)cc2O1	none (no result: NR3A LBD binder, FAS TE block, NadD block)
COc1cc2c(cc1OC)C(=O)N1[C@H]3c4cc(Cl)ccc4OC[C@@H]3[C@H](c3ccccc3)[C@]1(C)C(=O)N2	FAS TE block 85.8 | FAS-TE conf inactive
O=C(Nc1cccc(Cl)c1)c1cc(F)cc2c1OCOC2	none
O=C(C1CCCN1S(=O)(=O)c1ccc([N+](=O)[O-])cc1)N1CCN(c2ccccc2)CC1 (stereo unspecified)	none (no result: NR3A LBD binder, FAS TE block, NadD block)
Cc1cccc(NC(=S)N=Nc2c(O)n(C)c3ccc(S(=O)(=O)N4CCOCC4)cc23)c1	FAS TE block 59 | FAS-TE conf inactive
CSC(=Nc1ccccc1)N=C(SCc1ccccc1)N(C)C	NR3A LBD binder 11, FAS TE block 84 | FAS-TE conf 90
COC1=C/C(=C/c2c(N)n3c(nc2=O)sc2cc(S(C)(=O)=O)ccc23)C=CC1=O	none
COc1ccc(CN2C(=O)COc3ccccc3C2c2nnnn2C2CCCCC2)cc1 (stereo unspecified)	none (no result: NR3A LBD binder, FAS TE block, NadD block)
CCC(=O)N1CCC(C(=O)NC2CCCc3ccccc32)CC1 (stereo unspecified)	none (no result: NR3A LBD binder, FAS TE block, NadD block)
CC1CCc2c(sc3nc(CN4CCN(S(=O)(=O)c5ccccc5[N+](=O)[O-])CC4)[nH]c(=O)c23)C1 (stereo unspecified)	FAS TE block 90.6 | FAS-TE conf 50.3
CN1C(=S)SC(N2OC3C(=O)N(c4ccccc4)C(=O)C3C2c2ccc(Cl)cc2)C1(C)C (stereo unspecified)	FAS TE block 69 | FAS-TE conf inactive
COC(=O)c1ccc(NC(=O)c2nc(S(=O)(=O)Cc3cccc(C)c3)ncc2Cl)cc1	FAS TE block 55.4 | FAS-TE conf inactive
COCc1cc(N2CCN(C(=O)OC(C)(C)C)C[C@@H]2C)ccc1Br	none (no result: NR3A LBD binder, FAS TE block, NadD block)
CCOC(=O)c1c(NC(=O)CSc2nnc(-c3ccccc3C)n2C)sc(C(C)=O)c1C	FAS TE block 58.8 | FAS-TE conf 67.6
COC(=O)CN1C(=S)N(c2ccc(F)cc2)C(=O)C1CC(=O)Nc1ccc(F)cc1 (stereo unspecified)	none
O=C(C/C=N\OCc1ccc([N+](=O)[O-])cc1)Nc1ccc(Br)cc1	FAS TE block 54.8 | FAS-TE conf 57.0
O=C(NCCCCc1ccccc1)C1CC(c2cccc([N+](=O)[O-])c2)=NO1 (stereo unspecified)	FAS TE block 66 | FAS-TE conf 76
CCn1cc(C(=O)NCc2ccc(C)cc2)c(=O)c2cc(S(=O)(=O)N(C)C)ccc21	FAS TE block 56 | FAS-TE conf 62
O=C(c1cccc(C(F)(F)F)c1)N1CC[C@H]2[C@H](CCCN2Cc2ccccc2)C1	none (no result: NR3A LBD binder, FAS TE block, NadD block)
CC(C)(C)C(=O)N1CCN(c2ccc([N+](=O)[O-])c(-n3nc(-c4ccccc4)c4ccccc4c3=O)c2)CC1	FAS TE block 74 | FAS-TE conf inactive
COc1ccccc1/C=N\NC(=O)c1cccc(S(=O)(=O)N(C)C)c1	none (no result: NR3A LBD binder, FAS TE block, NadD block)
CN(c1ccccc1)S(=O)(=O)c1ccc(NC(=O)c2ccccc2)cc1	none
O=C(N/N=C\c1ccc(Cl)cc1)C1=NOC2COC3(CCN(c4ccc([N+](=O)[O-])cc4)CC3)OCC12 (stereo unspecified)	FAS TE block 68.8 | FAS-TE conf inactive
Cc1ccc2nc(-c3ccccc3)c(Cc3cccc(Cl)c3)n2c1	none (no result: NR3A LBD binder)
CCOC(=O)[C@]12CCCC=C1N(CCCOC)C(=O)[C@@H]2CC(=O)N1CCSCC1	none (no result: NR3A LBD binder, FAS TE block, NadD block)
C#CCNC(=O)C[C@H]1C[C@@]2(C(=O)OC)C(=C[C@H](C(C)C)O[C@@H]2C2CC2)N(Cc2ccc3c(c2)OCO3)C1=O	none (no result: NR3A LBD binder, FAS TE block, NadD block)
Cc1onc(-c2ccccc2)c1C(=O)n1nnc2ccccc21	FAS TE block 52 | FAS-TE conf 51
O=C(/C=C/c1cccc([N+](=O)[O-])c1)N1CCN(c2ccccn2)CC1	FAS TE block 51 | FAS-TE conf inactive
CN(Cc1ccccc1)C(=O)c1ccc(NC(=O)Cc2ccc(NC(=O)C3CCCN(S(=O)(=O)c4cccc([N+](=O)[O-])c4)C3)cc2)cc1 (stereo unspecified)	FAS TE block 58.7 | FAS-TE conf inactive
CSc1ccc(C=NNC(=O)c2cc(-c3ccc(Cl)cc3)n[nH]2)cc1	none (no result: NR3A LBD binder, FAS TE block, NadD block)
O=C1OCCN1C(=O)[C@H]1[C@H](c2ccc(Cl)cc2)C(c2ccc(F)cc2)=NN1c1ccc(Br)cc1	NR3A LBD binder 18.1, FAS TE block 87.7 | FAS-TE conf inactive
Cc1c(Cl)cccc1N1C(=O)C(N2C(=O)c3cccc([N+](=O)[O-])c3C2=O)C1c1cccs1 (stereo unspecified)	FAS TE block 63 (no result: rCAG RNA binder) | FAS-TE conf inactive
C=CCN1C(=O)[C@@H](CC(=O)NCCCC)[C@]2(C(=O)OC)CCCCC=C12	none (no result: NR3A LBD binder, FAS TE block, NadD block)
CCC(CO)n1c(SCc2cc([N+](=O)[O-])cc3c2OCOC3)nc2ccccc2c1=O (stereo unspecified)	FAS TE block 54 | FAS-TE conf inactive
CCc1c(C)[nH]n(-c2nc(-c3ccccc3)cs2)c1=O	none
COc1cccc(/C=C2\SC(=S)N(CCC(=O)Nc3ccc(O)cc3)C2=O)c1	none
O=C(NCC1CCCCC1)C12CN(Cc3ccccc3)CC1C(c1cccc([N+](=O)[O-])c1)=NO2 (stereo unspecified)	FAS TE block 54 | FAS-TE conf inactive
Cn1cc(/C=C/C(=O)c2ccccc2)c2ccccc21	none
Cc1cccc(N2C(=O)N3[C@H](c4ccc(Br)cc4)[C@@H]4C(=O)N(C(C)(C)C)C(=O)[C@@H]4[C@]3(Cc3ccc(Cl)cc3)C2=O)c1	FAS TE block 89 | FAS-TE conf inactive

Assay outcomes (PubChem)
